Results reported in ChEMBL document CHEMBL4513216, “Probing the Open Global Health Chemical Diversity Library for Multistage-Active Starting Points for Next-Generation Antimalarials” (ACS Infect Dis, 2020).
Screen size: about 69,000 compounds; about 8,600 (12%) showed an effect of 50% or more. The sample as a whole holds a higher share of strong results than the screen did.

tested on: Plasmodium berghei; test: Screen against P. berghei liver stage (PbLuc), transformed with Luciferase, at 10uM; type: functional, HepG2; settings: tested at 10 uM

Row | SMILES | INHIBITION [%]
1 | COCCNC(=O)c1cc2c(nc1O)CC(c1cccs1)CC2=O (stereo not given) | 55.2
2 | CC(C)C(C)NC(=O)c1cc(Br)c2c(c1)OCCO2 (stereo not given) | 23.5
3 | CSC(C)C(=O)Nc1ccnn1-c1ccccc1C (stereo not given) | -2.61
4 | CC(C)NC(=O)Nc1ccc(CS(C)(=O)=O)cc1 | 28.3
5 | CCNC(=O)[C@@H]1C[C@H](N)CN1C(=O)C1(c2ccc(OC)cc2)CCCC1 | -12.7
6 | O=C(NC1CC1)c1nnn(-c2cccc(C(F)(F)F)c2)c1C1CC1 | 18.6
7 | CN(Cc1ccncc1)c1cncc(Br)c1 | 33.4
8 | O=C(c1ccco1)N1CC[C@H]2[C@H]1CCN2S(=O)(=O)C1CC1 | 58.7
9 | Cc1csc(N2CCN(CC(=O)NC3CCOCC3)CC2C)n1 (stereo not given) | 45.6
10 | CCOc1ccc(CNC(C)c2ccc3[nH]c(=O)[nH]c3c2)cc1 (stereo not given) | 4.71
11 | c1cc2nccc(CC3CCCN(Cc4ncc[nH]4)CC3)c2cn1 (stereo not given) | 32.4
12 | CN(C)C(=O)C1CCc2nnc(C(C)(C)C)n21 (stereo not given) | -7.25
13 | CC(c1cccc(S(N)(=O)=O)c1)N(C)CCOc1ccccc1 (stereo not given) | 22.3
14 | Cc1nnc(NC(=O)C(C)n2ncc(Br)c2C)s1 (stereo not given) | 50.2
15 | CC(C)CC(=O)Nc1cccc(CNCc2cccs2)c1 | 52.1
16 | CCC1COCCN1C(=O)NCc1nccn1Cc1ccccc1 (stereo not given) | 40.7
17 | O=C(O)[C@]12CCCN(Cc3ccco3)C[C@H]1CN(c1ncccn1)C2 | 42.6
18 | COc1ccc(C(CNS(=O)(=O)c2cn(C)nc2C)N2CCCC2)cc1 (stereo not given) | 23.15
19 | Cc1cc(CNC(=O)Cc2cccs2)ccc1S(C)(=O)=O | -3.68
20 | COc1cccc(CNc2cc(C)nc(-c3ccncc3)n2)c1O | 78.9
21 | c1ccc(Cc2noc(CN3CCOC(Cn4cncn4)C3)n2)cc1 (stereo not given) | 13.3
22 | CC(C)(C)c1cc(=O)n2c(n1)SCC(C(=O)NCc1cccs1)C2 (stereo not given) | 28

Row | SMILES | INHIBITION [%]
23 | CN1C(=O)[C@@H]2CC[C@H]1CN(S(=O)(=O)c1ccc(Cl)cc1Cl)C2 | 24.3
24 | Cc1nnc(NC(=O)CN2CCCC(c3ccn[nH]3)C2)s1 (stereo not given) | 47.1
25 | COc1ccc2c(c1)C(=O)NC1(CC2)CCN(Cc2ccccc2)C1 (stereo not given) | 41.3
26 | CS(=O)(=O)N1CCCC12CCCN(C(=O)c1ccc[nH]1)C2 (stereo not given) | -24.8
27 | COCCN(C)C(=O)c1ccccc1-n1cc(CN(C)C)cn1 | -29.8
28 | Cc1ccc(CN2CCC3(CC2)CN(c2ccccc2)C(=O)CO3)o1 | 68.4
29 | CCN1CCN(C2CCN(Cc3nc(-c4ccoc4)no3)CC2)C1=O | 26.3
30 | Nc1ccc(-c2cnc(C3CCCN3)cn2)cn1 (stereo not given) | -4.175
31 | CCCn1ncc(C(=O)N2CCN(C3CCCC3)CC2)c1C | -39.2
32 | O=C(c1ccncc1)N1CCCn2c(CN3CCCC3)nnc2C1 | 35.7
33 | Cc1nc(N2CCOCC2)ncc1-c1cc(O)nc(N2CCCC2)n1 | -27.1
34 | c1csc(-c2nc(CN3CCCC3Cn3cccn3)co2)c1 (stereo not given) | 17.5
35 | CCOCCCn1c(NC(=O)c2cc(C)on2)nc2ccccc21 | 64.9
36 | Cn1cc2c(n1)C(CNC1CCOCC1)OCC2 (stereo not given) | 4.02
37 | c1cnc(N2CCC3(CCCN(CC4CCCCC4)C3)C2)cn1 (stereo not given) | 63
38 | COc1ccc(C(=O)CN(C2=NCCCCC2)c2ccccc2)cc1 | 20.1
39 | CC(=O)N1CCC(NC(=O)N(C)Cc2c(C)noc2C)CC1 | -35.61
40 | CCOC(=O)N1[C@@H](c2ccco2)[C@@H](CO)C[C@]12CCCCNC2=O | 1.04
41 | CCc1nc(CN2CCN(c3ncnc4cc(F)ccc34)CC2)no1 | 91.8
42 | Cc1noc(C)c1CC(=O)NCC1(O)CCCN(c2ccccn2)C1 (stereo not given) | 14.6
43 | O=c1ccc2c([nH]1)CCC(NCc1ccc(F)cc1)C2 (stereo not given) | 45.1
44 | COCC1CN(S(=O)(=O)Cc2ccccc2)Cc2c1cnn2C (stereo not given) | 54.1

Row | SMILES | INHIBITION [%]
45 | CCc1nc(CN(C)C2CCN(Cc3nc(C4CC4)no3)C2)no1 (stereo not given) | -31.6
46 | COCc1nc(CNC2CCCc3c2cnn3C(C)(C)C)cs1 (stereo not given) | 2.02
47 | CCC(C(=O)NC1(CN2CCOCC2)CCCC1)n1cccn1 (stereo not given) | 30.9
48 | CN(CCc1ccccc1)Cc1c(C2CCNCC2)[nH]c2ncccc12 | 58.95
49 | Cn1ncc2c(N3CCC(F)(F)CC3)nc(-c3ccncc3)nc21 | 31
50 | CCc1ocnc1C(=O)N1CCOC(CCCC(C)C)C1 (stereo not given) | 12.8
51 | O=C(COC[C@@]12CCC[C@@H]1CN(C1CCC1)C2)N1CCCC1 | 27.6
52 | CCc1cc(=O)n(CC(=O)N2CCCC2)c(-c2cccc(F)c2)n1 | 46.6
53 | C[C@H]1C(=O)NC[C@H]2CN(Cc3cccc(F)c3)C[C@H]21 | 23.5
54 | CCOCC(=O)N1CCc2nc(C)nc(NC(C)C)c2CC1 | 32.1
55 | CC(c1nc(-c2ccccc2)no1)N1CC(n2cccn2)C1 (stereo not given) | -66.5
56 | CCc1[nH]nc(NC(=O)c2ccc(Cl)cn2)c1C | -61.3
57 | CC1(C)Cc2nc(C(C)(C)C)ncc2C(NC(=O)CN)C1 (stereo not given) | 36.8
58 | CCn1ccnc1CN1CCN(CCOc2ccccc2C#N)CC1 | 14.1
59 | CC(=O)c1sc(Nc2ccc(Cl)cn2)nc1C | -9.27
60 | CC(c1ccccc1)n1cc2nc(N(C)C)[nH]cc-2c1=O (stereo not given) | 15.7
61 | CC(=O)N1CCC(C(=O)NCc2ncc(-c3ccccc3)o2)CC1 | 83.2
62 | CC(=O)N1CCCC2(CCN(c3ccccc3)C2=O)C1 (stereo not given) | 2.58
63 | COc1ccc(CN(Cc2cn(C)nc2C)CC2CCCO2)c(OC)c1 (stereo not given) | 21.9
64 | CN(C)C(=O)CN1C(=O)CCC12CCN(Cc1cccs1)CC2 | 9.97
65 | CCC=C(C)C(=O)NCCc1csc(N2CCCC2)n1 | 41.4
